Among the data in PubChem BioAssay (Tox21) are Potency values, retold here.

Where “and” joins values, the source holds several entries; their conditions need not be identical. Identical values can stand only once. Results filed as inconclusive are left out. Where a call stands in place of a potency, no number is given. A structure can be active in one record and inactive in another. Calls of active or inactive are those of the source. Calls come from the whole dose curve; as a rule, active = well fitted curve in the direction sought with a large enough effect in the repeat runs; inconclusive = weak or mixed curves; inactive = no such curve, though single readings can be large; an effect the other way counts as inactive or inconclusive.
Potency is the fitted concentration of half-maximal effect.

The first experiment can be described thus: qHTS RealTime-Glo MT Cell Viability Assay in HEK293 cells - 16 hour (AID 1224872). Note: nearly all actives have a fitted effect of over 50% in size. Particulars: RealTime-Glo luminescence; series mostly up to 76.8 µM. Put shortly:
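HEK293 cells seeded with NanoLuc/prosubstrate reagent, rested 5 h at 37 C, then dosed and kept at 37 C up to 40 h. Nonlytic real-time luminescence from viable cells read at 0, 8, 16, 24, 32 and 40 h.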
Turning to `c1ccc2ncccc2c1`, the Potency result is “inactive”.
The same measure, in the same setting: next, `Cc1ccc(C)c(O)c1`: “inactive”; `CNC[C@H](O)c1ccc(O)c(O)c1`: “inactive”; `O=C1OC2(c3ccccc31)c1cc(I)c(O)c(I)c1Oc1c2cc(I)c(O)c1I`: 49.1 µM (active) and inactive.
With `CCOC(=O)C(C)Oc1ccc(Oc2cnc3cc(Cl)ccc3n2)cc1` (stereo not drawn), the Potency was 20 µM (active) and 20.5 µM (active).
As to `COc1ccc(C(=O)c2ccccc2O)c(O)c1`, the Potency entry is “inactive”.
`CC(=O)Nc1ccc2c(c1)Cc1cc(NC(C)=O)ccc1-2`: the Potency result was “inactive”.
Take `CN(C)/N=N/c1nc[nH]c1C(N)=O`: the Potency entry was “inactive”.
With `COc1ccc2nc(N)sc2c1`, the Potency result is “inactive”.
As for `O=C(O)CCCC(=O)O`, the Potency entry was “inactive”.
For `CCCN1C=CN(C)C1`, the Potency entry is “inactive”.
With `NCCN`, the Potency result was “inactive”.
As to `Cc1cccc(Nc2ccccc2C(=O)O)c1C`, the Potency entry was “inactive”.
With `CN1CCOCC1`, the Potency entry is “inactive”.
The same measure, in the same setting: next, `Oc1c(Cl)ccc(Cl)c1Cl`: “inactive”.
For `Clc1ccc(Sc2cc(Cl)c(Cl)cc2Cl)cc1`, the Potency result is “inactive”.
With `CN(C)C`, the Potency result was “inactive”.
In the case of `C=CCCCCCCCCCC`, the Potency entry was “inactive”.
As to `O=C(O)CCCCCCCCCCCC(=O)O`, the Potency entry is “inactive”.
With `C[C@]12C=CC(=O)C=C1CC[C@H]1[C@@H]3C[C@@H](O)[C@](O)(C(=O)CO)[C@@]3(C)C[C@H](O)[C@@]12F`, the Potency entry was “inactive”.
In the case of `O=C(O)COCCN1CCN(C(c2ccccc2)c2ccc(Cl)cc2)CC1` (stereo not drawn), the Potency entry is “inactive”.
The same measure, in the same setting: next, `NC[C@H](O)c1ccc(O)c(O)c1`: “inactive”.
Consider `CCCCCCCC/C=C\CCCCCCCC(=O)O`, for which the Potency result is “inactive”.
Same read-out and setting: next, `CC(=O)OC(C)C`: “inactive”; `CC(=O)Oc1c(C)c(C)c2c(c1C)CC[C@@](C)(CCC[C@H](C)CCC[C@H](C)CCCC(C)C)O2`: “inactive”.
Regarding `C=CC(C)(O)CCC=C(C)C` (stereo not drawn), the Potency entry is “inactive”.
As for `c1ccc2c(c1)ccc1ncccc12`, the Potency entry is “inactive”.
With `C=CN1CCCC1=O`, the Potency entry was “inactive”.
Turning to `O=[Se](O)O`, the Potency result was “inactive”.
`CC(C)(C)c1cccc(C(C)(C)C)c1O`: the Potency is 38 µM (active) and inactive.
With `Cc1ccc(S(=O)(=O)O)cc1C`, the Potency entry is “inactive”.
For `c1ccc2c(c1)ccc1cc3c(ccc4ccccc43)cc12`, the Potency entry is “inactive”.
As for `COCCOCCOCCO`, the Potency result is “inactive”.
Turning to `Cc1ccc([N+](=O)[O-])c(C)c1`, the Potency is 38.9 µM (active) and inactive.
With `CC(=O)[C@@]1(O)CC[C@H]2[C@@H]3C[C@H](C)C4=CC(=O)C=C[C@]4(C)[C@@]3(F)[C@@H](O)C[C@@]21C`, the Potency is 38.9 µM (active) and inactive.
In the case of `OC[C@@H](O)[C@@H](O[C@@H]1O[C@H](CO)[C@H](O)[C@H](O)[C@H]1O)[C@H](O)[C@@H](O)CO`, the Potency entry is “inactive”.
As for `OCCNCCO`, the Potency entry is “inactive”.
In the case of `CC(C)[N+](C)(CCOC(=O)C1c2ccccc2Oc2ccccc21)C(C)C`, the Potency entry was “inactive”.
For `CC/C(=C(/CC)c1ccc(O)cc1)c1ccc(O)cc1`, the Potency is 15.4 µM (active) and 30.9 µM (active).

The next experiment can be described thus: qHTS RealTime-Glo MT Cell Viability Assay in HepG2 cells - 8 hour (AID 1224873). Note: nearly all actives have a fitted effect of over 55% in size. The note with it: RealTime-Glo luminescence; series mostly up to 76.8 µM. Put shortly: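 Real-time viability: cells seeded at 600 per well together with NanoLuc and cell-permeant prosubstrate, compounds added after 5 h incubation. Luminescence tracked at 0, 8, 16, 24, 32 and 40 h of exposure.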
In the case of `c1ccc2ncccc2c1`, the Potency result was “inactive”.
Same read-out and setting: next, `Cc1ccc(C)c(O)c1`: “inactive”.
With `CNC[C@H](O)c1ccc(O)c(O)c1`, the Potency entry was “inactive”.
In the case of `O=C1OC2(c3ccccc31)c1cc(I)c(O)c(I)c1Oc1c2cc(I)c(O)c1I`, the Potency is 39 µM (active).
On to `CCOC(=O)C(C)Oc1ccc(Oc2cnc3cc(Cl)ccc3n2)cc1` (stereo not drawn), for which the Potency result was “inactive”.
For the compound `COc1ccc(C(=O)c2ccccc2O)c(O)c1`, the Potency entry was “inactive”.
For `CC(=O)Nc1ccc2c(c1)Cc1cc(NC(C)=O)ccc1-2`, the Potency result is “inactive”.
Turning to `CN(C)/N=N/c1nc[nH]c1C(N)=O`, the Potency result is “inactive”.
Same read-out and setting: the result for `COc1ccc2nc(N)sc2c1` reads “inactive”; that for `O=C(O)CCCC(=O)O`, “inactive”.
Still for that read-out and setting: the result for `CCCN1C=CN(C)C1` reads “inactive”; that for `NCCN`, “inactive”.
Still for that read-out and setting: next, `Cc1cccc(Nc2ccccc2C(=O)O)c1C`: “inactive”; `CN1CCOCC1`: “inactive”.
As to `Oc1c(Cl)ccc(Cl)c1Cl`, the Potency entry was “inactive”.
On to `Clc1ccc(Sc2cc(Cl)c(Cl)cc2Cl)cc1`, for which the Potency entry is “inactive”.
As for `CN(C)C`, the Potency entry was “inactive”.
With `C=CCCCCCCCCCC`, the Potency entry is “inactive”.
With `O=C(O)CCCCCCCCCCCC(=O)O`, the Potency entry is “inactive”.
On to `C[C@]12C=CC(=O)C=C1CC[C@H]1[C@@H]3C[C@@H](O)[C@](O)(C(=O)CO)[C@@]3(C)C[C@H](O)[C@@]12F`, for which the Potency result was “inactive”.
On to `O=C(O)COCCN1CCN(C(c2ccccc2)c2ccc(Cl)cc2)CC1` (stereo not drawn), for which the Potency entry is “inactive”.
In the case of `NC[C@H](O)c1ccc(O)c(O)c1`, the Potency result is “inactive”.
With `CCCCCCCC/C=C\CCCCCCCC(=O)O`, the Potency entry was “inactive”.
Same read-out and setting: the result for `CC(=O)OC(C)C` reads “inactive”; that for `CC(=O)Oc1c(C)c(C)c2c(c1C)CC[C@@](C)(CCC[C@H](C)CCC[C@H](C)CCCC(C)C)O2`, “inactive”.
Consider `C=CC(C)(O)CCC=C(C)C` (stereo not drawn), for which the Potency result is “inactive”.
As for `c1ccc2c(c1)ccc1ncccc12`, the Potency result was “inactive”.
The same measure, in the same setting: the result for `C=CN1CCCC1=O` reads “inactive”; that for `O=[Se](O)O`, “inactive”.
As to `CC(C)(C)c1cccc(C(C)(C)C)c1O`, the Potency entry is “inactive”.
On the same count and under the same terms, next, `Cc1ccc(S(=O)(=O)O)cc1C`: “inactive”.
Consider `c1ccc2c(c1)ccc1cc3c(ccc4ccccc43)cc12`, for which the Potency entry was “inactive”.
In the case of `COCCOCCOCCO`, the Potency result is “inactive”.
`Cc1ccc([N+](=O)[O-])c(C)c1`: the Potency entry is “inactive”.
With `CC(=O)[C@@]1(O)CC[C@H]2[C@@H]3C[C@H](C)C4=CC(=O)C=C[C@]4(C)[C@@]3(F)[C@@H](O)C[C@@]21C`, the Potency result is “inactive”.
As for `OC[C@@H](O)[C@@H](O[C@@H]1O[C@H](CO)[C@H](O)[C@H](O)[C@H]1O)[C@H](O)[C@@H](O)CO`, the Potency entry was “inactive”.
Same read-out and setting: next, `OCCNCCO`: “inactive”; `CC(C)[N+](C)(CCOC(=O)C1c2ccccc2Oc2ccccc21)C(C)C`: “inactive”; `CC/C(=C(/CC)c1ccc(O)cc1)c1ccc(O)cc1`: “inactive”.
